Assay outcomes (PubChem BioAssay)
The list is not random: actives were taken first. Their share in the collection is about 2.4%.
Pol iota inh: DNA polymerase iota (human) inhibition; Pol iota fluorescent replication assay, 10 min; Potency, µM (highest dose often 115 µM), most hits filed as inhibitors; 1% of 390,000 active; Q9UNA4
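Pol iota at 10 nM preincubated 15 min with compounds at room temperature; reaction started with fluorescent substrate, 50 nM final. Fluorescence read kinetically at 0 and 10 min; buffer-only wells as negative control.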
WRN helicase inh: blocks human WRN helicase. WRN helicase unwinding, fluorescent forked duplex, kinetic. Potency, µM (highest dose often 114 µM), most hits filed as inhibitors. 0.46% of 360,000 active. AID 651768. Q14191; note: nearly all actives have a fitted effect of over 55% in size
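WRN at 20 nM final preincubated with compound 15 min at room temperature; reaction started with 100 nM fluorophore/quencher forked duplex oligonucleotide and 2 mM ATP final. Unwinding followed kinetically by red fluorescence (ex 525, em 598 nm).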
Pol eta inh: blocks human DNA polymerase eta activity | recombinant Pol eta, fluorescent DNA replication assay | Potency, µM (top dose mostly 114 µM), actives largely listed as inhibitors | Q9Y253 | AID 588591 | 1.2% of 390,000 active
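Fluorescent replication assay: 50 nM final substrate added after a 15 min room-temperature compound preincubation with 10 nM enzyme. Signal taken at 0 min and again at 10 min.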
FEN1 inh: inhibitors of human flap endonuclease 1; Recombinant FEN1 flap cleavage, fluorescence, 15 min; Potency, µM (titrated, usually from 114 µM), most hits filed as inhibitors; P39748; 0.35% of 390,000 active; note: nearly all actives have a fitted effect of over 65% in size
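Recombinant FEN1 (10 nM) was preincubated with pin-transferred compounds for 15 min at room temperature, then flap DNA substrate (50 nM final) was added. Plates were read at 0 and 15 min, and normalized concentration–response data were fitted to a four-parameter Hill equation.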
Pol kappa inh: DNA polymerase kappa (human) inhibition; AID 588579; 0.53% of 400,000 active; Potency, µM (doses to about 107 µM), actives largely listed as inhibitors; purified Pol kappa, fluorescent DNA synthesis assay, 10 min
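10 nM Pol kappa was preincubated with compounds for 15 min at room temperature. Reaction started with 50 nM (final) substrate. Fluorescence read kinetically at 0 and 10 min.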
POLB inh: blocks human DNA polymerase beta activity; P06746; Pol beta primer extension/strand displacement, fluorescence kinetic; Potency, µM (doses to about 114 µM), hits mostly inhibitors; 1.3% of 340,000 active; AID 485314
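Curves were derived by four-parameter Hill fits of normalized qHTS data. The kinetic fluorescent primer-extension read was taken at 0 and 10 min after 50 nM substrate, following a 15 min room-temperature preincubation of 10 nM enzyme with compounds.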
Each line names hits and unclear results; the compound was inactive in the other large screens. Calls come from the whole dose curve; as a rule, active = well fitted curve in the direction sought with a large enough effect; inconclusive = small, poorly fitted or top-dose-only effect, or another doubt; inactive = no such curve, though single readings can be large; an effect the other way counts as inactive or inconclusive.

COc1ccccc1CC(=O)NO	none (no result: WRN helicase inh, Pol eta inh, POLB inh)
Cc1coc2cc3oc(=O)c(CC(=O)N(C)CC(=O)O)c(C)c3cc12	none
CC(=O)Oc1ccc2nonc2c1OC(C)=O	Pol iota inh 3.55µM, FEN1 inh 10µM, Pol kappa inh 3.16µM (no result: WRN helicase inh, Pol eta inh, POLB inh)
O=C(O)COc1cccc(NC(=O)c2ccccc2)c1	Pol iota inh inconclusive, Pol eta inh 79µM
CN(C)c1ccc(-c2ccc3ncnc(N(C)Cc4ccco4)c3c2)cc1	none (no result: Pol iota inh, WRN helicase inh, Pol eta inh, FEN1 inh, POLB inh)
C#CCNC(=O)C1=C[C@H](c2ccc3c(c2)OCO3)C[C@H](OCCCCO)O1	Pol iota inh 35.5µM, Pol eta inh 50.1µM (no result: POLB inh)
c1nc2nc(Nc3ccc(N4CCOCC4)cc3)nc(NC3CCCCC3)c2[nH]1	none (no result: Pol iota inh, WRN helicase inh, Pol eta inh, FEN1 inh, POLB inh)
CS(=O)(=O)c1ccc(C(=O)OCC(=O)N2CCc3ccccc32)cc1[N+](=O)[O-]	none (no result: WRN helicase inh, Pol eta inh, POLB inh)
Cc1ccc2oc(-c3cc(NC(=O)c4ncn[nH]4)ccc3O)nc2c1	Pol eta inh 44.7µM, POLB inh inconclusive
Cc1cccc(C=Nc2ccc3c(c2)oc2ccccc23)c1O	none
CC1(C)CCC[C@@](C)([C@H]2CC[C@]3(C)[C@@H]2[C@H](O)CC2[C@@]4(C)CC[C@H](O)C(C)(C)[C@@H]4[C@@H](O)C[C@]23C)O1 (some centres not stated)	none (no result: Pol iota inh, WRN helicase inh, Pol eta inh, FEN1 inh, POLB inh)
C=CCSc1ncccc1C(=O)O	Pol iota inh 100µM
COC(C(=O)C(O)C(C)O)C1Cc2cc3cc(OC4CC(OC5CC(O)C(O)C(C)O5)C(O)C(C)O4)c(C)c(O)c3c(O)c2C(=O)C1OC1CC(OC2CC(OC3CC(O)C(OC)C(C)O3)C(O)C(C)O2)C(O)C(C)O1 (configuration not stated)	Pol iota inh 22µM, WRN helicase inh inconclusive, Pol eta inh 11µM, FEN1 inh inconclusive, Pol kappa inh 79µM (no result: POLB inh)
Cc1ccccc1N1CC(C(=O)Nc2nnc(SCC(=O)Nc3nccs3)s2)CC1=O (configuration not stated)	Pol iota inh inconclusive, Pol eta inh inconclusive, POLB inh 50µM
CCCCCCCCCCCCCCCCOCC(COP(=O)([O-])OCC[N+](C)(C)C)OC (configuration not stated)	none (no result: Pol iota inh, WRN helicase inh, Pol eta inh, FEN1 inh, POLB inh)
Cc1cc(C)cc(NC(=O)C2CCN(S(=O)(=O)c3ccc4c(c3)NC(=O)C(C)S4)CC2)c1 (configuration not stated)	none
O=[N+]([O-])C(=C1Nc2ccccc2N1)C(Cl)=C(Cl)Cl	Pol iota inh 50µM
O=C(O)CCc1ccc(-c2ccc(Br)cc2)o1	Pol iota inh 39.8µM, WRN helicase inh inconclusive, Pol kappa inh inconclusive
Nc1nc2[nH]cc(CCc3ccc(C(=O)NC(CCC(=O)O)C(=O)O)cc3)c2c(=O)[nH]1 (configuration not stated)	none (no result: Pol iota inh, WRN helicase inh, Pol eta inh, FEN1 inh, POLB inh)
Cc1c2cnn(CC(=O)NCc3ccc(Cl)cc3)c(=O)c2c(C)n1Cc1ccc(F)cc1	POLB inh inconclusive (no result: WRN helicase inh)
Cc1ccc2[nH]c3nc(N/N=C/c4cccc(O)c4)nnc3c2c1	Pol iota inh inconclusive, POLB inh 5.01µM
Cc1cc(N(C)C)cc(C)c1C=O	none (no result: WRN helicase inh, Pol eta inh, POLB inh)
CC(C)n1c(=O)c2c(O)cc(=O)oc2c2ccccc21	Pol iota inh inconclusive, FEN1 inh inconclusive, Pol kappa inh inconclusive, POLB inh 17.8µM
CC(C)(C)N/N=C/c1cc(Cl)cc([N+](=O)[O-])c1O	Pol eta inh inconclusive, POLB inh 35.5µM
CCCC(=O)N1CCN(c2nc3ccc(Br)cc3s2)CC1	FEN1 inh 25.1µM
COc1cc(NC(=O)c2ccco2)c(OC)cc1NC(=O)c1cc(OC)c(OC)c(OC)c1	POLB inh 40µM
CSCC(=O)N1CCC(n2nccc2NC(=O)c2ccc3c(c2)OCO3)CC1	Pol iota inh inconclusive, Pol kappa inh 79.4µM
Cc1ccc(S(=O)(=O)Nc2ccc3cc([N+](=O)[O-])ccc3c2[N+](=O)[O-])cc1	Pol iota inh inconclusive, Pol eta inh 79.4µM (no result: POLB inh)
COC(=O)c1ccccc1NC(=O)c1ccc2c(c1)C(=O)N(Cc1ccco1)C2=O	none (no result: POLB inh)
